Each structure is given as a SMILES string.

These results are taken from PMC5540273 (PLoS ONE, 2017).

Assay [1] relates to RPS6KA5(Kin.Dom.2-C-terminal).
The test system of assay [2] is T1, RSK1(Kin.Dom.2-C-terminal).
T1 construct: gene RPS6KA1

Assay [3] relates to T2, RSK2(Kin.Dom.2-C-terminal).
T2 construct: gene RPS6KA3

Assay [4] concerns T3, RSK3(Kin.Dom.2-C-terminal).
T3 construct: gene RPS6KA2

For assay [5], the system named is SIK2.
The subject of assay [6] is T4, SNARK.
T4 construct: gene NUAK2

For assay [7], the system named is SNRK.
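Note: kd values determined as follow-up on hits from a single-replicate KINOMEscan panel screen.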

Usually Kd stands for the equilibrium constant for the complex coming apart. The low end stands for tighter binding, the high end for weaker binding. In the case of `Cc1cccc(-c2cc(Nc3ccncc3)c3ccccc3n2)n1` [GSK223675], the Kd in assay [1] was more than 10 µM.

For the molecule `Cc1ccccc1-n1cnc2c(N)ncnc21` [SKF-97510], the Kd in assay [2] was more than 10 µM.

In turn, `Nc1nc(-c2nccs2)c(-c2ccnc3ccccc23)s1` [GW693542] had an equilibrium dissociation constant (Kd) in assay [3] of more than 10 µM.

`CS(=O)(=O)c1ccc(-c2c(-c3ncn[nH]3)sc(N3CCOCC3)c2C#N)cc1` came in with a Kd in assay [4] of more than 10 µM.

In assay [5], `COc1cc2ncn(-c3cc(OCC4CCCO4)c(C(N)=O)s3)c2cc1OC` (centres unmarked) [GSK204607] registered a Kd of more than 10 µM.

In turn, `CC1=C(C(=O)Nc2cc3cn[nH]c3cc2F)C(c2ccc(C(F)(F)F)cc2)CC(=O)N1` (centres unmarked) [GSK429286] showed a Kd in assay [6] of 0.47 µM.

In assay [7], `Cn1cncc1-c1ccc2ncnc(Nc3ccc(OCc4ccccc4)cc3)c2c1` [GW320571] gave a Kd of 8.7 µM.

In assay [7], `Nc1ncnc2[nH]c(-c3ccccc3)nc12` [AH5015] displayed an equilibrium dissociation constant (Kd) of more than 10 µM.
